# Data taken from PubChem BioAssay (NCI).
# This is part of a sample that, as a whole, favours compounds with a hit. Of some 79,000 tested, about 15% had one in any assay. Values without a mark were called inactive. The source made the active and inactive calls. Cut-off read from the data, not from the text of the source: active = growth inhibition above about 70%; inactive = the rest.
# Legend:
# [1] = NCI Yeast Anticancer Drug Screen. Data for the rad50 strain (AID 155);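 note: 0% = growth of vehicle-only cultures of the same strain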; conditions: S. cerevisiae rad50 strain growth inhibition, hits give high values
# Procedure, shortened: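 Cells are treated with compound, grown, and their growth is then scored against vehicle-only cultures of the same repair-deficient yeast strain.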
# [2] = NCI Yeast Anticancer Drug Screen. Data for the mec2-1 strain (AID 157); conditions: S. cerevisiae mec2-1 strain, hits give high values
# Procedure, shortened: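 mec2-1 yeast strain, carrying an alteration in DNA damage repair or cell cycle control, was exposed to compounds; growth inhibition was measured relative to vehicle-treated controls.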
# [3] = NCI Yeast Anticancer Drug Screen. Data for the sgs1 mgt1 strain (AID 161);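 note: 0% = growth of cultures given vehicle only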; conditions: S. cerevisiae sgs1 mgt1 strain, hits give high values
# Procedure, shortened: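 Percent growth inhibition was derived by comparing compound-exposed mutant yeast with vehicle-exposed cultures. The strain carries alterations in DNA damage repair.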
# [4] = NCI Yeast Anticancer Drug Screen. Data for the bub3 strain (AID 167); conditions: S. cerevisiae bub3 mutant strain, hits give high values
# Procedure, shortened: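 Part of a panel of yeast mutants defective in DNA damage repair or cell cycle regulation. Each strain is grown with compound, and inhibition is calculated relative to solvent-treated cultures.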
# [5] = NCI Yeast Anticancer Drug Screen. Data for the mlh1 rad18 strain (AID 175); conditions: S. cerevisiae mlh1 rad18 strain growth inhibition, hits give high values
# Procedure, shortened: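 Growth inhibition of the yeast strain was measured after compound exposure and expressed relative to vehicle-treated controls. The strain carries defined defects in DNA damage repair.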
# [6] = NCI Yeast Anticancer Drug Screen. Data for the cln2 rad14 strain (AID 165);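 note: 0% = growth equal to vehicle treated cultures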; conditions: S. cerevisiae cln2 rad14 strain, hits give high values
# Procedure, shortened: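 Yeast carrying cln2 and rad14 alterations (cell cycle control and DNA damage repair) were exposed to compounds. Growth inhibition was measured against vehicle-treated controls.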
# [7] = at 5.0 µM (retest, dose inferred, filed as 0.5)
# [8] = at 50.0 µM (retest, dose inferred, filed as 5.0)
Compound,"growth inhibition [1, 7]","growth inhibition [1, 8]",growth inhibition ([1]; at 50.0 µM),"growth inhibition [2, 7]","growth inhibition [2, 8]",growth inhibition ([2]; at 50.0 µM),"growth inhibition [3, 7]","growth inhibition [3, 8]",growth inhibition ([3]; at 50.0 µM),"growth inhibition [4, 7]","growth inhibition [4, 8]",growth inhibition ([4]; at 50.0 µM),"growth inhibition [5, 7]","growth inhibition [5, 8]",growth inhibition ([5]; at 50.0 µM),"growth inhibition [6, 7]","growth inhibition [6, 8]",growth inhibition ([6]; at 50.0 µM)
CCC[CH2][Sn]([CH2]CCC)([CH2]CCC)[O]C(=O)C(OC)c1ccccc1 (stereo not given),100% (active),100% (active),90.5% (active),100% (active),100% (active),91.3% (active),99% (active),99% (active),91% (active),99% (active),99% (active),88.7% (active),100% (active),100% (active),89.4% (active),,,
C1=C(/C=C2\CCCc3c(-c4ccccc4)cc(-c4ccccc4)[o+]c32)CCC/C1=C\C1=C2OC(c3ccccc3)=CC(c3ccccc3)=C2CCC1,-11%,14%,36.6%,3%,2%,52.8%,4%,-8%,66.6%,,,,3%,35%,31.9%,18%,25%,40.9%
CC(=O)[O][Pb]([O]C(C)=O)([O]C(C)=O)[c]1ccccc1,71% (active),98% (active),90.5% (active),74% (active),99% (active),93.5% (active),86% (active),99% (active),93.6% (active),,,,91% (active),98% (active),91.2% (active),35%,99% (active),89.2% (active)
CC1CCN(CCC(=O)CC(c2ccccc2)c2c(O)c3ccccc3oc2=O)CC1 (stereo not given),16%,16%,87.3% (active),10%,10%,83.8% (active),12%,12%,88% (active),,,,18%,18%,88.3% (active),2%,2%,89.8% (active)
O=C(CC(=O)c1ccccc1)c1ccccc1.O=C(CC(=O)c1ccccc1)c1ccccc1.O=C(CC(=O)c1ccccc1)c1ccccc1.[Al],2%,-3%,19.7%,5%,4%,86.4% (active),5%,2%,43.6%,4%,3%,6.55%,0%,0%,20.4%,,,
O=[N+]([O-])/C=C/c1c(Cl)cccc1Cl,99% (active),99% (active),99.2% (active),100% (active),100% (active),99.2% (active),99% (active),99% (active),99.3% (active),,,,99% (active),99% (active),99.2% (active),99% (active),99% (active),98% (active)
O=C([CH-]C(=O)c1ccccc1)c1ccccc1.O=C([CH-]C(=O)c1ccccc1)c1ccccc1.O=C([CH-]C(=O)c1ccccc1)c1ccccc1.[Cl-].[Hf+4],38%,95% (active),88% (active),37%,96% (active),90.2% (active),50%,95% (active),91.8% (active),64%,95% (active),90.8% (active),46%,94% (active),87.9% (active),,,
O=C([CH-]C(=O)c1ccccc1)c1ccccc1.O=C([CH-]C(=O)c1ccccc1)c1ccccc1.O=C([CH-]C(=O)c1ccccc1)c1ccccc1.[Cl-].[Zr+4],36%,89% (active),87.5% (active),38%,83% (active),67.3%,45%,93% (active),86.7% (active),62%,93% (active),89.7% (active),29%,93% (active),87.8% (active),,,
N#CC(C#N)=NNc1cccc(Cl)c1Cl,43%,73% (active),90.8% (active),48%,75% (active),92.7% (active),31%,100% (active),93.2% (active),,,,41%,66%,90.2% (active),71% (active),100% (active),90.7% (active)
CCC[CH2][Sn-]([CH2]CCC)([CH2]CCC)[O]c1cc(Cl)c(Cl)cc1Cl,99% (active),96% (active),90% (active),100% (active),100% (active),93.2% (active),100% (active),100% (active),93.2% (active),100% (active),100% (active),91.8% (active),99% (active),94% (active),90.2% (active),,,
C/C(=C\c1ccccc1)[N+](=O)[O-],96% (active),99% (active),98.7% (active),26%,100% (active),93.2% (active),26%,98% (active),92.4% (active),12%,99% (active),94.2% (active),35%,99% (active),99.3% (active),,,
